# Laboratory results reported in PubChem BioAssay (NCATS).
# Records with an inconclusive call do not appear. Active and inactive are the calls of the source. Calls come from the whole dose curve; as a rule, active = well fitted curve in the direction sought with a large enough effect; inconclusive = small, poorly fitted or top-dose-only effect, or another doubt; inactive = no such curve, though single readings can be large; an effect the other way counts as inactive or inconclusive.
# Experiment: qHTS of pediatric cancer cell lines to identify multiple opportunities for drug repurposing: Confirmatory screen for LAN-5 cells (AID 1347113)
# Details: LAN-5 neuroblastoma cell viability; series mostly up to 45.9 µM
# Outline: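 Cells (500-1,000/well) rested 5 h, then received compounds for 48 h; metabolically active cells were measured by CellTiter-Glo luminescence. Final concentrations spanned up to 46 µM (MIPE, 11-point) or 0.59 nM-46 µM (NPC, 8-point) in primary screens, 11-point in follow-ups.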
# Note: nearly all actives have a fitted effect of over 65% in size.
# Potency is the fitted concentration of half-maximal effect.
row,SMILES,Potency
1,C=CCON=C(C[C@H]1O[C@@H]2O[C@]3(C)CC[C@@H]4[C@H](C)CC[C@@H]([C@H]1C)[C@@]24OO3)[C@H]1O[C@@H]2O[C@]3(C)CC[C@H]4[C@H](C)CC[C@@H]([C@@H]1C)[C@@]24OO3,522 nM (active)
2,Cc1ccccc1-n1c(Cn2ncc3c(N)ncnc32)nc2cccc(C)c2c1=O,522 nM (active)
3,CC(C)[C@]12O[C@@H]1[C@@H]1O[C@]13[C@]1(O[C@H]1C[C@@H]1C4=C(CC[C@@]13C)C(=O)OC4)[C@H]2O,147 nM (active)
4,O=C(N[C@H]1CN2CCC1CC2)c1ccc(Cl)cc1,23300 nM (active)
5,Cc1c(C(=O)Nc2cccc(C(F)(F)F)c2)cc(-c2ccccc2)n1CCCN1CCOCC1,42700 nM (active)
6,CC=C(C)C(=O)N[C@@H](c1ccccc1)[C@@H](O)C(=O)O[C@H]1C[C@@]2(O)[C@@H](OC(=O)c3ccccc3)[C@@H]3[C@]4(OC(C)=O)CO[C@@H]4C[C@H](O)[C@@]3(C)C(=O)[C@H](OC(C)=O)C(=C1C)C2(C)C,inactive
7,S=C(SSC(=S)N1CCCCC1)N1CCCCC1,1040 nM (active)
8,C[C@H]1CCCC=CC2C[C@H](O)C[C@@H]2[C@H](O)C=CC(=O)O1 (stereo not given in full),117 nM (active)
9,CCCCCC[C@H]1C(=O)O[C@H](C)[C@H](NC(=O)c2cccc(NC=O)c2O)C(=O)O[C@@H](C)[C@@H]1OC(=O)CC(C)C,5850 nM (active)

# Experiment: qHTS of pediatric cancer cell lines to identify multiple opportunities for drug repurposing: Confirmatory screen for DAOY cells (AID 1347114)
# Details: DAOY medulloblastoma cells viability, cytotoxicity qHTS; series mostly up to 45.9 µM
# Outline: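 Viability measured as metabolically active cells via CellTiter-Glo luminescence following 48 hours of compound exposure, 11-point dilutions in confirmatory testing. 500-1,000 cells/well plated 5 hours before dosing; controls were DMSO and 2.3 µM bortezomib.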
row,SMILES,Potency
1,COc1ccc(C(=O)c2c(C)n(CCN3CCOCC3)c3cc(I)ccc23)cc1,18500 nM (active)
2,C=CCON=C(C[C@H]1O[C@@H]2O[C@]3(C)CC[C@@H]4[C@H](C)CC[C@@H]([C@H]1C)[C@@]24OO3)[C@H]1O[C@@H]2O[C@]3(C)CC[C@H]4[C@H](C)CC[C@@H]([C@@H]1C)[C@@]24OO3,1850 nM (active)
3,O=C(Nc1ccncc1)C(=O)c1cn(Cc2ccc(Cl)cc2)c2ccccc12,293 nM (active)
4,Cc1ccccc1-n1c(Cn2ncc3c(N)ncnc32)nc2cccc(C)c2c1=O,inactive
5,CC(C)[C@]12O[C@@H]1[C@@H]1O[C@]13[C@]1(O[C@H]1C[C@@H]1C4=C(CC[C@@]13C)C(=O)OC4)[C@H]2O,208 nM (active)
6,O=C(N[C@H]1CN2CCC1CC2)c1ccc(Cl)cc1,inactive
7,CC(=Cc1csc(C)n1)[C@@H]1C[C@H]2O[C@@H]2CCC[C@H](C)[C@@H](O)[C@@H](C)C(=O)C(C)(C)[C@@H](O)CC(=O)O1,13.1 nM (active)
8,Cc1c(C(=O)Nc2cccc(C(F)(F)F)c2)cc(-c2ccccc2)n1CCCN1CCOCC1,38000 nM (active)
9,CC(C)(C)C(O)C(Oc1ccc(Cl)cc1)n1cncn1 (stereo not given),inactive
10,CC[C@H]1C=CC=CC[C@@H](C)[C@H](O)[C@@](C)(O)C(=O)[C@@H](C)[C@H](O)[C@@H](C)C(=O)[C@@H](C)[C@H](O)[C@@H](C)C=CC(=O)O[C@@H]2[C@@H](C)[C@H](CC1)O[C@]1(CC[C@H](C)[C@H](C[C@@H](C)O)O1)[C@H]2C,3.7 nM (active)
11,CC(=Cc1csc(C)n1)[C@@H]1C[C@H]2O[C@]2(C)CCC[C@H](C)[C@@H](O)[C@@H](C)C(=O)C(C)(C)[C@@H](O)CC(=O)O1,11.7 nM (active)
